# Test results from PubChem BioAssay AID894 (National Center for Advancing Translational Sciences (NCATS), 2007).
# In all, about 150,000 compounds went through this assay and about 6,500 (4.3%) were called active. Another 12% or so got no clear call; they are omitted. Many of the other results were omitted from the sample, so actives are more common in it than they were. Unmarked numbers belong to inactive results. Calls come from the whole dose curve; as a rule, active = well fitted inhibition curve with a large enough effect (not every such curve was filed as active); inconclusive = small, poorly fitted or top-dose-only effect, or another doubt; inactive = no such curve, though single readings can be large or run the other way.
# Molecular target: 15-hydroxyprostaglandin dehydrogenase [NAD(+)] (Homo sapiens) (UniProt P15428)
# Assay: qHTS Assay for Inhibitors of HPGD (15-Hydroxyprostaglandin Dehydrogenase)
# Conditions: purified HPGD, NADH fluorescence kinetic, PGE2 substrate; activity change, negative = inhibition: stronger effect = lower value
# Procedure, shortened: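 20 nM HPGD preincubated 15 min at room temperature with compound in 50 mM Tris-HCl pH 8, 0.01% Tween 20. Started with 1 mM NAD+ and 30 uM prostaglandin E2; NADH fluorescence (360/450 nm) read 5 times over 30-s intervals, last minus first.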
# % is set by controls: 0 for no effect and ±100 for the full control effect; potency is the fitted concentration of half-maximal effect.
# 15-hydroxyprostaglandin dehydrogenase [NAD(+)] (Homo sapiens), sequence (P15428 whole entry, looked up): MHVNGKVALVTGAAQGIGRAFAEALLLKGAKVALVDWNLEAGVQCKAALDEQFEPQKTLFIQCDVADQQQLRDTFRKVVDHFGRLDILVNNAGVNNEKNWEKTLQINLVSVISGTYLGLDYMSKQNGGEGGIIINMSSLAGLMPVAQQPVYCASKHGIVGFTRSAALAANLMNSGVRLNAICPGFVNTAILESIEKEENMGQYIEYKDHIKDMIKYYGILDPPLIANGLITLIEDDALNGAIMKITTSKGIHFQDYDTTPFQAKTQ
Structure (SMILES),"activity change, negative = inhibition",Potency
COc1ccc(O)c(C(=O)c2cnc3onc(C(C)C)c3c2)c1,-14.6%,–
CC(C)OC(=O)c1cc(NC(=O)C2C3CCC(O3)C2C(=O)O)cc(C(=O)OC(C)C)c1 (configuration not stated),-13.2%,–
COc1ccccc1CNC(=O)c1ccc(SC)cc1OC,–,22.4 µM (active)
Cc1ccc(NC(=O)O[C@@H]2C(=O)c3cc(Br)ccc3O[C@H]2c2ccc3c(c2)OCO3)cc1Br,-8.38%,–
Cc1ccc(C(c2nnnn2CS(=O)(=O)c2ccc(C)cc2)N2CCC(C(N)=O)CC2)cc1 (configuration not stated),-7.21%,–
Cc1ccc(C(=O)OCC(=O)NCc2ccc3c(c2)OCO3)s1,-10.3%,–
Clc1ccccc1CSc1nnc(-c2ccco2)c(-c2ccco2)n1,–,12.6 µM (active)
O=C(O)c1cccc(N=NN2CCCCCC2)c1,-9.76%,–
Cn1cc(CCC(=O)NCc2ccc3c(c2)OCO3)c2ccccc21,-17.1%,–
CCN(C(=O)COC(=O)c1cc(NS(=O)(=O)c2ccc(Cl)c([N+](=O)[O-])c2)ccc1O)C1CCCCC1,-7.74%,–
Cc1nn(-c2ccccc2)c2sc(C(=O)N(Cc3ccco3)C(C)C(=O)NC(C)(C)C)cc12 (configuration not stated),-12.4%,–
CCOC(=O)CSC1=C(C#N)C(c2sccc2C)CC(=O)N1 (configuration not stated),-3.48%,–
O=C(CSc1nnc(Nc2ccccc2)s1)Nc1cccnc1Cl,-3.17%,–
Nc1nc(CC(=O)CSc2ccc(Cl)cc2)nc(Nc2ccc(F)cc2)n1,-7.75%,–
CCCCC/C=C\C/C=C\CCCCCCCCCC(=O)NCC(=O)O,-8.47%,–
O=C1N(c2ccc(Cl)cc2)C(c2ccc(Cl)cc2)N2CCCN12 (configuration not stated),4.12%,–
CCCNC(=O)c1ccc(Cl)c(Cl)c1,-21.6%,–
Cc1nn(C)c(Oc2ccccc2)c1[N+](=O)[O-],-7.95%,–
COC(=O)c1ccc(NC(=O)CSc2nnc(CNc3ccc(OC)cc3)n2C)cc1,-6.05%,–
COc1ccc(C(=O)Nc2c(Cl)cc(Cl)cc2C(=O)N2CCC(C)CC2)cc1,-13.4%,–
CCCC(=O)n1nc(-c2ccccc2)nc1N,-7.53%,–
COC1=CCC2([N+](=O)[O-])CN(CC(=O)O)CC1([N+](=O)[O-])C2 (configuration not stated),-5.2%,–
COc1ccccc1-c1cc(C(=O)NCCCn2ccnc2)no1,-21.8%,–
CCCCC1N2CC3([N+](=O)[O-])CN1CC([N+](=O)[O-])(C2)C3(C)C (configuration not stated),-8.6%,–
O=c1cc(O)nc(SCc2ccccc2Cl)[nH]1,-21.6%,–

Structure (SMILES),"activity change, negative = inhibition",Potency
CN(C)c1ccc(-n2cccc2/C=N/n2cnnc2)cc1,-4.13%,–
Cn1cnc([N+](=O)[O-])c1Nc1ccccc1O,-2.73%,–
S=C(NCC1COc2ccccc2O1)Nc1ccc(Br)cc1 (configuration not stated),-26.7%,–
CC(C)CNC(=O)COC(=O)/C=C/c1ccccc1[N+](=O)[O-],–,28.2 µM (active)
COc1cccc(NC(=S)NC(=O)c2c(Cl)c(C)nn2C)c1,-18.7%,–
O=C(c1ccccc1-c1ccccc1)N1CCOCC1,-1.91%,–
c1ccc2sc(SCCSc3nc4ccccc4s3)nc2c1,0.386%,–
CCOc1cc(/C=N/NC(=O)OC)ccc1OCCSc1ccc(Cl)cc1,-11.7%,–
COc1cc(NC(=S)NNC(=O)CC(C)C)c(OC)cc1Cl,–,31.6 µM (active)
CCN=C1S/C(=C\c2cc(Br)ccc2OCC(=O)OCC)C(=O)N1CC,51.2%,–
O=C(CSc1nnc(-c2ccncc2)o1)NCc1ccc(Cl)cc1,-1.7%,–
COc1cc(OC)nc(NC(=O)CCl)n1,-16.6%,–
CC(C)(C)CC(C)(C)NCC(O)COCCOc1ccc(Br)cc1 (configuration not stated),-5.61%,–
Cc1ccc(CCCOC(=O)C[N+]2(C)CCCC2)cc1,-8.3%,–
Cc1cc(=O)[nH]c(SCc2cccc(F)c2)n1,-22.9%,–
C/C(=N\NC(=O)CCn1nc(C)cc1C)C(C)(C)C,-2.63%,–
Cc1c(/C=N/N2C(=O)C3C4C=CC(C4)C3C2=O)c2ccccc2n1C (configuration not stated),-1.58%,–
C=CCn1cc(C(=O)NCc2ccc(Cl)cc2)c(=O)c2cc(S(=O)(=O)N(CC)CC)ccc21,15.1%,–
COc1cc(C(=O)Nc2nccs2)cc(OC)c1OC,-15.1%,–
COC(=O)C1=C(C(=O)OC)[C@@H]2N(Cc3ccccc3)c3ccccc3[C@@]23C[C@@H](C(=O)OC)N(S(=O)(=O)c2ccc(C(F)(F)F)cc2)C3=N1,-11.4%,–
O=C(COc1ccccc1F)NNC(=O)c1ccc(N2CCCCC2)c([N+](=O)[O-])c1,-21.3%,–
Cc1cccc(C(=O)N2CCCN(C(=O)c3cccc(C)c3)CC2)c1,4.89%,–
COc1ccccc1C1SCCN1C(=O)c1ccc([N+](=O)[O-])cc1 (configuration not stated),-2.04%,–
COc1ccc2[nH]cc(CCNc3ncnc4ccc(-c5ccccc5CN(C)C)cc34)c2c1,-13.3%,–
CC(NC(=O)COC(=O)C1CCN(S(=O)(=O)c2ccccc2C(F)(F)F)CC1)c1ccccc1 (configuration not stated),-6.33%,–

Structure (SMILES),"activity change, negative = inhibition",Potency
COc1ccc(C2CC(c3ccccc3)=NN2C(=O)CSc2nccc(=O)[nH]2)cc1 (configuration not stated),-5.74%,–
CCc1nc2oc3ccccc3c(=O)c2c(=O)n1Cc1ccc(OC)cc1,–,25.1 µM (active)
COc1cc2c(cc1OC)C(Nc1ccc(S(N)(=O)=O)cc1)=NC(C)(C)C2,-7.98%,–
O=C(CCc1nc2ccccc2c(=O)[nH]1)OCC(=O)c1cccc(Cl)c1,-9.26%,–
COc1ccc2c(c1)O[C@@H](c1ccc3c(c1)OCO3)[C@H](OC(=O)NCCc1ccc(OC)c(OC)c1)C2=O,-3.81%,–
Cn1ncc(Br)c1C(=O)NCc1cccs1,–,15.8 µM (active)
CCC(C)(C)c1ccc(Oc2ccc(NC(=O)COC(=O)C3=COCCO3)cc2)cc1,–,14.1 µM (active)
Cc1cc(-c2n[nH]c(=S)n2/N=C/C(Br)=C/c2ccccc2)n[nH]1,–,3.98 µM (active)
COc1ccccc1CNc1ncnc2ccc(-c3c(C)noc3C)cc12,–,6.31 µM (active)
N#CC1=C(SCc2ccccc2)NC(=O)C(C#N)C12CCCC2 (configuration not stated),–,17.8 µM (active)
O=C(Nc1nc(-c2ccncc2)cs1)C1COc2ccccc2O1 (configuration not stated),–,7.94 µM (active)
Cn1cccc1/C=C1\SC(=S)N(NC(=O)c2ccc(Cl)cc2)C1=O,-8.93%,–
CC(Oc1ccc(Cl)cc1Cl)C(=O)/C=C/N(C)C (configuration not stated),–,22.4 µM (active)
CNS(=O)(=O)c1ccc(N2CCCC2=O)c([N+](=O)[O-])c1,-12.5%,–
CC(C)CNC(=O)COC(=O)c1ccccc1OCC(=O)Nc1ccc(Br)cc1,-5.33%,–
CCCCN(CC)C(=O)c1ccc2c(c1)OCO2,–,12.6 µM (active)
CCOC(=O)c1cccnc1NC(=O)c1ccncc1,-2.52%,–
COC(=O)c1ccc(/C=N\n2c(C)nnc2C)cc1,-12.4%,–
COCc1c(C(=O)N/N=C/C2CC=CCC2)nnn1-c1nonc1N (configuration not stated),-10.3%,–
Cc1cc(C(=O)NNC(=S)Nc2ccccc2C)cs1,-17.5%,–
COc1ccc2c(Cl)c(C(=O)NCc3ccco3)sc2c1,–,14.1 µM (active)
CCc1cccc(CC)c1NC(=S)NCc1ccc2[nH]c(C)cc2c1,-1.27%,–
COc1ccc(CNC(=O)CN(Cc2ccc(Cl)cc2)S(C)(=O)=O)cc1,-5.79%,–
Nc1nc(SCC(=O)NCCN2CCOCC2)nc2sc3c(c12)CCC3,-10.4%,–
CN1CCC(=NNC(=O)c2ccc(N(Cc3ccc(Cl)cc3)S(C)(=O)=O)cc2)CC1,-8.83%,–

Structure (SMILES),"activity change, negative = inhibition",Potency
O=C(Nc1cccc([N+](=O)[O-])c1)c1ccc2c(c1)OCO2,-1.46%,–
O=C(CSc1nnc(-c2cccnc2)n1CCc1ccccc1)NCc1ccccc1,-12.6%,–
COc1ccccc1N1CCN(C(=O)c2cc(-c3ccc(Br)cc3)on2)CC1,-29.1%,–
Nc1ccc(Oc2ccc(Cl)cc2)cc1,-8.65%,–
COc1ccc(NC(=O)c2nc(-n3nc(C)cc3C)ccc2Cl)cc1Cl,-17.4%,–
O=c1c2ccccc2c(-c2ccccc2)nn1Cc1ccccc1,-16.5%,–
CCOC(=O)c1sc(=S)n2c1[nH]c(=O)c1ccc(C(=O)OC)cc12,–,8.91 µM (active)
CSc1c(SCc2ccccc2)cnn(Cc2ccccc2)c1=O,–,25.1 µM (active)
Cc1ccc(Cl)cc1N1CCN(C(=O)c2cccc3c(=O)c(C)c(-c4ccccc4)oc23)CC1,0.844%,–
Oc1c(C=Nc2cccc3nsnc23)ccc2ccccc12,–,25.1 µM (active)
Cc1ccc(Cn2nnc3c(=O)n(CC(=O)N4CCCCC4)cnc32)cc1,-22%,–
COc1cc2ccccc2cc1C(=O)Nc1ccc(S(=O)(=O)Nc2cc(C)on2)cc1,–,20 µM (active)
CCOc1ccc(C(=O)NC(C(=O)NCc2ccccn2)C(C)C)cc1 (configuration not stated),-8.11%,–
CCCCN(CC)C(=S)Nc1ccc2nc3n(c(=O)c2c1)CCCCC3,-1.94%,–
COC(C(=O)NCc1ccccc1C)c1ccccc1 (configuration not stated),-8.94%,–
COc1ccc(C(=O)ON=C2c3ccccc3-c3ccccc32)cc1OC,-23.4%,–
Cc1cc(F)ccc1S(=O)(=O)Nc1ncnc2scc(-c3ccc(F)cc3)c12,-6.93%,–
CCOC(=O)c1c(C)[nH]c(=S)c(C#N)c1-c1ccccc1,-27.3%,–
O=C(NC1CCCCC1)c1cc([N+](=O)[O-])ccc1N1CCOCC1,-0.536%,–
CCCN(CCC)C(=S)Nc1cc(C(=O)OC)ccc1C(=O)OC,-9.23%,–
O=C(CSc1n[nH]c(-c2cccnc2)n1)Nc1ccnc2ccccc12,–,15.8 µM (active)
O=C(CCCCCNC(=O)c1ccccc1)N/N=C/c1ccccc1,-2.21%,–
